Compound activity from PubChem.
ERp5 inh = ERp5 (human) disulfide isomerase inhibition | Q15084 | AID 651711 | ERp5 insulin aggregation, absorbance 650 nm, 90 min | 0.05% of 350,000 active | inhibition, % at 9.99 µM;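 active means mean replicate inhibition above about 25%, with every replicate also reaching it, limit read from the data, passing the limit was not always enough; inconclusive means only one of those two criteria met; inactive means neither criterion met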
DENV2 CPE = protects cells from dengue virus 2 cytopathic effect; CPE inhibition, % at 9.99 µM; 1.7% of 350,000 active; DENV2-infected cells, cytopathic effect rescue, plate reader; in the data active means CPE inhibition above about 20%, passing the limit was not always enough; inconclusive means no clear call, values can overlap the other calls; tested in BHK-21 cells;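 further: 0% = median of neutral control wells and 100% = median of positive control wells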
ERAP1 inh = inhibitors of human ERAP1 aminopeptidase | recombinant ERAP1, Leu-AMC fluorescence, 60 min | inhibition, % at 10.7 µM | 0.15% of 340,000 active | AID 652197;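 active means mean replicate inhibition of at least 30%, or all replicates individually reaching that 30% level; inactive means mean below 30% and not every replicate reaching it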;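 further: 0% = neutral control wells and 100% = L-leucinethiol positive control wells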
Target sequence (Q9NZ08 whole entry, looked up): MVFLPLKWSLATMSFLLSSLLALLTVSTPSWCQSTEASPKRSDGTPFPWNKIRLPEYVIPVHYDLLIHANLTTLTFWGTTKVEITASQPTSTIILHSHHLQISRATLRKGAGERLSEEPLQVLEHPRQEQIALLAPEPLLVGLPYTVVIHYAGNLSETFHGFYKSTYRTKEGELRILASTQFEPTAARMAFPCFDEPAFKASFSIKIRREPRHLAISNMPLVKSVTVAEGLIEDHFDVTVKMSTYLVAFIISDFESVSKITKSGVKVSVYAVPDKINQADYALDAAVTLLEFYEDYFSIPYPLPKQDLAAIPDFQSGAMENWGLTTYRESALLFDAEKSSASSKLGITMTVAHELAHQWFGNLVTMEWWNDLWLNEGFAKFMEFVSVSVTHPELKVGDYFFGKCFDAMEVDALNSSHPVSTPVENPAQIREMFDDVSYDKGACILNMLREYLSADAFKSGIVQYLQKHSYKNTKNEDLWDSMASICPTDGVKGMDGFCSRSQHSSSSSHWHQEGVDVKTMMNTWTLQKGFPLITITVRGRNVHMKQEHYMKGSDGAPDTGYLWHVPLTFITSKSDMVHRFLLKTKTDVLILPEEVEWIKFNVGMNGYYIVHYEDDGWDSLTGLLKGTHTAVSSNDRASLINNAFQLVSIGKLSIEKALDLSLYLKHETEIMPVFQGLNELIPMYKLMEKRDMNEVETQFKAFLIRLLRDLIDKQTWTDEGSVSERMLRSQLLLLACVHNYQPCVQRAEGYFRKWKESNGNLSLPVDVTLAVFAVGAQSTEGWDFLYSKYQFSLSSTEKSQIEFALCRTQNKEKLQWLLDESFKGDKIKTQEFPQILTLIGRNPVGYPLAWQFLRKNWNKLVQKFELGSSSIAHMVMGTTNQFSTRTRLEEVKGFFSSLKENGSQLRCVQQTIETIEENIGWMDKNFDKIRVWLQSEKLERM
MLL AF4-AF9 inh = MLL-AF4/AF9 protein interaction inhibition. inhibition, % at 10 µM. AID 651704. 0.47% of 350,000 active. AlphaScreen, biotin-AF4 peptide binding to FLAG-AF9. P42568;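 active means every replicate reaching a set inhibition limit, whatever the replicate mean, cut at about 25% in these data; inconclusive means mean inhibition reaches that limit but some replicates miss it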;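 further: 0% = plate neutral control median and 100% = total signal loss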
PDI turbidity = inhibitors of human protein disulfide isomerase | PDI insulin aggregation turbidity, A650, 90 min | AID 588391 | inhibition, % at 10 µM | P07237 | 0.052% of 350,000 active;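 active means mean inhibition across replicates of 30% or more, whatever share of single replicates reach that level; inconclusive means mean inhibition below 30% while every single replicate reaches 30%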
An asterisk follows results filed as active; ! = not confirmed by another sample. Sampled rows, rich in hits. Any-hit rate of the full collection: about 1.8%.

Cc1ccc2c(c1)S/C(=C/c1ccc[n+](C)c1)N2CCO was read as ERp5 inh 3, DENV2 CPE 5, ERAP1 inh 52*, MLL AF4-AF9 inh 0 and PDI turbidity -5.
Screening C#CCN([C@H](/C=C/C1CC1)[C@@H](O)Cc1ccccc1)[C@@H](Cc1ccccc1)C(=O)OC returned ERp5 inh -1, DENV2 CPE -6, ERAP1 inh -1 and MLL AF4-AF9 inh -2.
`O=C(NC1CCCC1)[C@@H]1[C@@H](CO)[C@@H]2Cn3c(ccc(-c4ccccc4)c3=O)[C@H]1N2CC1CC1` gave ERp5 inh -2, DENV2 CPE 25*, ERAP1 inh -1 and MLL AF4-AF9 inh -2.
`CC(C)(NC(=O)c1ccccc1)c1nc2ccccc2s1` gave ERp5 inh 4, DENV2 CPE 109*, ERAP1 inh -3, MLL AF4-AF9 inh -8 and PDI turbidity 3.
`OCCCn1c(-c2ccccc2)csc1=Nc1ccccc1` gave ERp5 inh -6, DENV2 CPE -1, ERAP1 inh 4, MLL AF4-AF9 inh 45* and PDI turbidity 7.
Screening C[C@H](CO)N1C[C@H](C)[C@H](CN(C)C)Oc2ccc(NS(=O)(=O)c3ccc(Cl)cc3)cc2C1=O returned ERp5 inh -3, DENV2 CPE -2, ERAP1 inh 0 and MLL AF4-AF9 inh -18.
`COc1ccccc1CN1[C@H](CO)[C@@H](c2ccccc2)C12CN(C(=O)c1ccccn1)C2` gave ERp5 inh -10, DENV2 CPE 89*, ERAP1 inh -15 and MLL AF4-AF9 inh -1.
Screening COC(=O)C[C@@H]1C[C@@H]2c3cc(NC(=O)Cc4ccncc4)ccc3O[C@@H]2[C@H](CO)O1 returned ERp5 inh 36*, DENV2 CPE 2, ERAP1 inh 1 and MLL AF4-AF9 inh 2.
Screening C[C@H]1CN([C@@H](C)CO)C(=O)c2cc(NC(=O)CCC(F)(F)F)ccc2O[C@H]1CN(C)C(=O)Nc1cccc2ccccc12 returned ERp5 inh -2, DENV2 CPE 26*, ERAP1 inh -4 and MLL AF4-AF9 inh 1.
`Cc1noc(C)c1NC(=O)N(C)C[C@@H]1Oc2ccc(NC(=O)C3CCCCC3)cc2CC(=O)N([C@@H](C)CO)C[C@@H]1C` gave ERp5 inh -1, DENV2 CPE 31*, ERAP1 inh 1 and MLL AF4-AF9 inh -1.
Screening COc1cccc(-c2cnc3c(c2)C(=O)N([C@@H](C)CO)C[C@@H](C)[C@H](CN(C)Cc2ccc(C(=O)O)cc2)O3)c1 returned ERp5 inh 2, DENV2 CPE 0, ERAP1 inh 0 and MLL AF4-AF9 inh -1.
`CCS(=O)(=O)NCC[C@@H]1CC[C@@H](NC(=O)C2CC2)[C@@H](CO)O1` gave ERp5 inh -1, DENV2 CPE 46*, ERAP1 inh -4 and MLL AF4-AF9 inh -5.
CSc1ccc(/C=N/N2CCN(C)CC2)cc1 was read as ERp5 inh 2, DENV2 CPE 5, ERAP1 inh 6, MLL AF4-AF9 inh 8 and PDI turbidity 4.
CN(C)CCCNC(=O)C[C@H]1CC[C@@H]2[C@@H](COc3ccc(NC(=O)c4cccc(F)c4)cc3C(=O)N2C)O1 was read as ERp5 inh 3, DENV2 CPE 42*, ERAP1 inh 0 and MLL AF4-AF9 inh 1.
Screening O=C(CN1CCOCC1)N1CC2(C1)[C@H](c1ccccc1)[C@H](CO)N2Cc1ccc(F)cc1 returned ERp5 inh -3, DENV2 CPE 16, ERAP1 inh -3 and MLL AF4-AF9 inh 3.
`COc1ccc(NC(=O)Nc2ccc3c(c2)C(=O)N([C@H](C)CO)C[C@H](C)[C@@H](CN(C)S(C)(=O)=O)O3)cc1` gave ERp5 inh -3, DENV2 CPE 26*!, ERAP1 inh 5, MLL AF4-AF9 inh -1 and PDI turbidity -11.
CCCCCSc1nnc(N)s1 was read as DENV2 CPE 32*, ERAP1 inh 2, MLL AF4-AF9 inh -1 and PDI turbidity 3.
For C[C@@H]1CCCCO[C@@H](CN(C)C(=O)c2ccncc2)[C@@H](C)CN([C@@H](C)CO)C(=O)c2cc(NC(=O)C3CCCCC3)ccc2O1 the results were ERp5 inh -2, DENV2 CPE inconclusive, ERAP1 inh 3 and MLL AF4-AF9 inh 0.
For C[C@@H]1CN([C@H](C)CO)C(=O)Cc2cc(NS(C)(=O)=O)ccc2O[C@H]1CN(C)S(=O)(=O)c1cn(C)cn1 the results were DENV2 CPE 2.
For COc1ccc(-c2ccc3n(c2=O)C[C@H]2[C@H](CO)[C@@H](C(=O)NCCN4CCCC4)N(C)[C@@H]32)cc1 the results were ERp5 inh 10, DENV2 CPE -2, ERAP1 inh 0 and MLL AF4-AF9 inh 3.
Screening C=CCOn1c(C)c(C(C)=O)c2c3nonc3ccc21 returned PDI turbidity -8.
`COc1ccc2c3c([nH]c2c1)[C@H](CO)N(C(=O)Nc1ccc(F)cc1)CC31CN(CC2CCOCC2)C1` gave ERp5 inh -2, DENV2 CPE 11, ERAP1 inh 3 and MLL AF4-AF9 inh 0.
For C[C@H](CO)N1C[C@H](C)[C@@H](CN(C)C(=O)Nc2ccc(F)cc2)Oc2ncc(C3=CCCCC3)cc2C1=O the results were ERp5 inh 0, DENV2 CPE -7, ERAP1 inh 0 and MLL AF4-AF9 inh 1.
Cc1ccc(/C=C/c2ccc3cccc(O)c3n2)s1 was read as ERp5 inh 4, DENV2 CPE 4, ERAP1 inh 1, MLL AF4-AF9 inh 42* and PDI turbidity 12.
`O=C(C[C@H]1CC[C@@H]2[C@H](COC[C@H](O)CN2C(=O)c2ccccc2)O1)N1CCc2ccccc2C1` gave ERp5 inh -1, DENV2 CPE 28*, ERAP1 inh 3 and MLL AF4-AF9 inh -4.
Screening CCCCCCCCCCCC1N=C(N)NC(CCCO)=C1C(=O)OC (stereo unspecified) returned ERp5 inh 3, DENV2 CPE -9, ERAP1 inh 44*, MLL AF4-AF9 inh 8 and PDI turbidity 21.
CC(C)NC(=O)N1CC2(C1)[C@H](c1ccccc1)[C@@H](CO)N2Cc1ccccc1 was read as ERp5 inh 0 and DENV2 CPE 3.
CCCN1[C@H](C(=O)NCC)[C@@H](CO)[C@@H]2Cn3c(ccc(-c4ccc(C(=O)N(C)C)cc4)c3=O)[C@@H]21 was read as ERp5 inh 3, DENV2 CPE -2, ERAP1 inh -2 and MLL AF4-AF9 inh -1.
